# Compound activity as filed in PubChem.
# Pin1 inhibitor = human Pin1 inhibition. Q13526. Pin1 FP peptide displacement, HiFluor488, 10 min. Potency, µM (series often up to 115 µM), inactives show at the highest dose activity, negative = inhibition, usual class: inhibitors. 0.009% of 390,000 active. AID 504891; active = well fitted inhibition curve with a large enough effect in the polarisation, with a control signal flat, not every such curve was filed as active; inconclusive = small, poorly fitted or top-dose-only effect, or effect the other way, or a change in a side signal; inactive = no such curve, though single readings can be large or run the other way; the % refers to the polarisation; also: potency is read from the fitted curve at half-maximal effect; % is scaled to controls: 0 for no effect and ±100 for the full control effect
# Target sequence (Q13526 whole entry, looked up): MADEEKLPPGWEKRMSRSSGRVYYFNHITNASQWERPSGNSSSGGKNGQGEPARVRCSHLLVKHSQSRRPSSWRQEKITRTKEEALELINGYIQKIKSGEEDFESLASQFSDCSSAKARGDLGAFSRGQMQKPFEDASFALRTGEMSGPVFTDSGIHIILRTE
# Tb PGK inh = inhibitors of T. brucei phosphoglycerate kinase; PGK/GAPDH coupled, Kinase-Glo luminescence, 60 min; P07378; 0.043% of 380,000 active; Potency, µM (series often up to 57.5 µM), for inactives: at the top dose activity change, negative = inhibition, most hits filed as inhibitors; AID 602233; also: potency is read from the fitted curve at half-maximal effect; % is scaled to controls: 0 for no effect and ±100 for the full control effect; nearly all actives have a fitted effect of over 60% in size
# Target sequence (P07378 whole entry, looked up): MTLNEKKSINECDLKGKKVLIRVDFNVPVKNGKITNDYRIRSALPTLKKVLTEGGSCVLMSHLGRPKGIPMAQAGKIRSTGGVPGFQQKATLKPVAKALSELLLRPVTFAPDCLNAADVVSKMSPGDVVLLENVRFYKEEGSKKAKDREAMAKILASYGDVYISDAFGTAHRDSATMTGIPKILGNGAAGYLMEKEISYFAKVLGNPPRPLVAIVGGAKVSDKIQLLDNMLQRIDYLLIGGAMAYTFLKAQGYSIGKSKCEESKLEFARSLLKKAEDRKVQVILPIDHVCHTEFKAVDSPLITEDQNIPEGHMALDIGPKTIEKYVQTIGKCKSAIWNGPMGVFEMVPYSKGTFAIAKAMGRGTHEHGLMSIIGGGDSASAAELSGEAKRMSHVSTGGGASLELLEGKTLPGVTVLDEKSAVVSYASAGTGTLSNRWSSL
#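 Luminescent ATP detection (Kinase-Glo Plus) follows a 60-minute room-temperature incubation, with wells lacking PGK as controls. Buffer: 100 mM TEA (pH 7.6), 5 mM MgCl2, 0.01% Tween-20. Coupling enzyme GAPDH (100 nM final) supplies unstable 1,3-BPG in-well.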
# KCNH2 3.1 inh = KCNH2 3.1 (human) potassium channel inhibition. 0.95% of 340,000 active. AID 720553. activity change, % (tested at about 1.8 µM). U2OS KCNH2 3.1, thallium flux FluxOr; stronger effect = lower value;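 active = maximum activity change below -70%; inconclusive = maximum activity change from -70% to -50%; inactive = maximum activity change above -50%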;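 also: thallium influx rate constant from kinetic fluorescence after stimulation buffer; % is scaled to controls: 0 for no effect and ±100 for the full control effect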
#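 Thallium flux via FluxOr fluorescence (Red40 quencher, 45 min loading) in U2OS cells virally expressing the KCNH2 3.1 isoform (1.77 x 10^8 /mL virus, overnight at 37 C). Rate constants from 2-min kinetic reads post-stimulation, normalised to positive and negative controls.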
# GCN5L2 inh-1 = GCN5L2 (KAT2A) acetyltransferase inhibition; GCN5L2 HAT assay, ThioGlo1 CoA-SH fluorescence; Potency, µM (highest dose often 58.9 µM), for the others: at the highest dose activity change, negative = inhibition, hits mostly inhibitors; 0.21% of 390,000 active; also: potency is read from the fitted curve at half-maximal effect; % is scaled to controls: 0 for no effect and ±100 for the full control effect
#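 Titration-based screen in which CoA formation is detected via maleimide probe ThioGlo1 (50uM) turning fluorescent on thiol reaction; substrates H3(1-25) 75uM and acetyl-CoA 70uM, GCN5L2 20nM, 20 min incubation at room temperature.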
# RGS4 inhibitor = blocks human RGS4-accelerated GTP hydrolysis; P49798; Transcreener GDP fluorescence polarization, RGS4-accelerated GTP hydrolysis; Potency, µM (highest dose often 114 µM), for the others: at the highest dose activity change, negative = inhibition, hits mostly inhibitors; 0.039% of 390,000 active; AID 504845; also: potency is read from the fitted curve at half-maximal effect; % is scaled to controls: 0 for no effect and ±100 for the full control effect; nearly all actives have a fitted effect of over 75% in size
#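 MLSMR compounds (23 nl, pin-transferred) preincubated 10 min at room temperature with a 500nM (2x) first reagent, then RGS4 at 900nM (2x) plus Transcreener GDP mix added; fluorescence polarization (620/688 nm) read before and after 90 min at 30 °C.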
# KCNH2 WT inh = KCNH2 (human, wildtype) channel inhibition | Q12809 | 0.37% of 340,000 active | U2OS, BacMam KCNH2, thallium flux FluxOr; stronger effect = lower value | activity change, % at 1.84 µM;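 active = maximum activity change below -70%; inconclusive = maximum activity change between -70% and -50%; inactive = maximum activity change above -50%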; also: % is scaled to controls: 0 for no effect and ±100 for the full control effect
#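 U2OS cells transduced with wild-type KCNH2 virus are loaded with FluxOr dye for 45 min, and thallium flux is measured in kinetic reads before and after stimulation buffer. Rate constants are normalized to DMSO controls.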
# GCN5L2 inh-2 = human KAT2A HAT inhibition, hit confirmation; Potency, µM, actives largely listed as inhibitors; 70% of 140 active; GCN5L2 HAT, ThioGlo1 CoA fluorescence, 20 min; shares compounds with GCN5L2 inh-1
# * = called active by the depositor; i = inactive; ? = inconclusive; . = not tested or not shown; ! = not confirmed by another sample; [ ] = dose if it differs, or a comment. Rows were chosen to be rich in hits. Some 1.2% of all compounds tested hit in one or more screens of this group. Unless noted, calls follow the shape of the dose curve; as a rule, active = well fitted curve in the direction sought with a large enough effect; inconclusive = small, poorly fitted or top-dose-only effect, or another doubt; inactive = no such curve, though single readings can be large; an effect the other way counts as inactive or inconclusive.
SMILES,Pin1 inhibitor,Tb PGK inh,KCNH2 3.1 inh,GCN5L2 inh-1,RGS4 inhibitor,KCNH2 WT inh,others
O=S(=O)(c1ccc(O)cc1)c1ccc(O)cc1,1%,1%,-4,2%,-3%,-1,
COc1ccc(NC(=O)N2CC3(CCN(C(=O)Oc4ccccc4)CC3)C2)cc1,.,.,.,0%,.,.,
CCN(CC)C(=O)c1ccc2c(c1)C1C(Cl)C(Sc3ccccc3[N+](=O)[O-])CC1C(C(=O)O)N2 (stereo not drawn),?,-24%,1,13µM*,-44%[11.4 µM],0,
COc1ccc(-c2cc(=NCC(=O)O)c3ccccc3o2)cc1,4%,-4%,-8,?,-24%,5,GCN5L2 inh-2=32*
CC[C@@]1(O)C(=O)OCc2c1cc1n(c2=O)-c2cc3ccccc3nc2C1,.,.,.,28µM*,?,.,
CN(C)c1ccc(C=C(C#N)C#N)cc1,12%,-4%,10,-4%,2%,-7,
CN1CCc2cc3c(cc2[C@@H]1O)OCO3,.,.,.,7.9µM*,.,.,
CC(=O)N1CN(C(C)=O)CN(C(C)=O)C1,-11%,5%,-14,-1%,15%[11.4 µM],-6,
Cc1ccc(N2C(=O)NC(=O)/C(=C/c3ccoc3)C2=O)cc1,?,11µM*,-4,-19%,?,-1,
O=C(Oc1ccccc1)N1CCC[C@@]2(CCN(Cc3nccs3)C2)C1,.,.,.,-20%,.,.,
O=c1ccc2cc(O[C@@H]3O[C@@H](CO)[C@H](O)[C@@H](O)[C@@H]3O)c(O)cc2o1,0%,-1%,0,22µM*,-5%,-25,
CC12C=CC(=O)C=C1CCC1C2=CCC2(C)C1CC[C@@H]2C(=O)CN1CCN(c2cc(N3CCCC3)nc(N3CCCC3)n2)CC1 (stereo partly drawn),.,.,.,8%,-10%[56.9 µM],.,
COC(=O)C1=C(c2cccc(OC)c2OC)C[C@@H]2CC[C@H]1N2C(=O)NCCO,7%,-9%,-1,.,7%,5,
COC(=O)C1=C(c2ccc(Cl)c(C(F)(F)F)c2)C[C@@H]2CC[C@H]1N2C(=O)NCC1CC1,-4%,i,-10,-10%,-6%,5,
O=C(CCCN1CCC(n2c(=O)[nH]c3ccccc32)CC1)c1ccc(F)cc1,-7%,-9%,-71*,2%,0%,-11,
CCOC(=O)C1(CCc2ccccc2)CCN(Cc2ccc(NC(C)=O)cc2)CC1,0%,-5%,-6,-5%,19%,-3,
CCCCCn1c(=O)c(C(=O)Nc2ccncc2)c(O)c2ccccc21,.,.,.,1%,.,.,
Oc1cc[c]([Hg][Cl])cc1,.,.,.,0.14µM*,.,.,
CO/C1=C\C(C)=C\[C@@H](C)[C@@H](O)[C@@H](C)C/C(C)=C/C=C/[C@H](OC)[C@@H]([C@@H](C)[C@@H](O)[C@H](C)[C@@]2(O)C[C@@H](O)[C@H](C)C(C(C)C)O2)OC1=O (stereo partly drawn),.,.,.,-18%,.,.,
CCOc1ccc(NC(=O)CSc2oc(-c3ccccc3)nc2S(=O)(=O)c2ccc(Cl)cc2)cc1,122%,-6%,.,2%,?,.,
CCCN1CCc2cc(O)cc3c2[C@H]1Cc1ccc(O)c(O)c1-3,?,-9%,-27,-14%,0.53µM*!,1,
C[C@]1(C(=O)O)CCC[C@]2(C)c3cc(O)ccc3CC[C@@H]12,.,.,.,-9%,1.1µM*,.,
OC[C@H]1O[C@@H](n2cnc3cc(Cl)c(Cl)cc32)[C@H](O)[C@H]1O,.,.,.,-2%,i,.,
O=C(O)CCC(CP(=O)(O)O)C(=O)O (stereo not drawn),.,.,.,0%,.,.,
O=C1OC(c2cc(I)c(O)c(I)c2)(c2cc(I)c(O)c(I)c2)c2ccccc21,.,.,.,8.9µM*,.,.,
SMILES,Pin1 inhibitor,Tb PGK inh,KCNH2 3.1 inh,GCN5L2 inh-1,RGS4 inhibitor,KCNH2 WT inh,others
CCCCCn1c(=O)c(C(=O)NCc2ccncc2)c(O)c2ccccc21,2%,8%,-13,-15%,4%,-75*,
CCOC(=O)C1CCN(Cc2ccc(Cl)nc2)CC1,-11%,1%,-3,-14%,1%[56.9 µM],-74*,
O=C1C(I)=CC(=C(c2cc(I)c(O)c(I)c2)c2ccccc2C(=O)O)C=C1I,.,.,.,3.5µM*,.,.,
CSc1ccc(CN2CCN(c3ccccc3C)CC2)cc1,-7%,6%,-114*,-23%,5%,-129*,
CC(C)C1C(=O)O[C@@H]2CCN3CC=C(COC(=O)[C@](C)(O)[C@]1(C)O)[C@H]23 (stereo partly drawn),.,.,.,-4%,.,.,
CC[C@H](C)[C@H](NC(=O)CN)C(=O)N[C@@H](CC(C)C)C(=O)NCC(=O)N[C@@H](Cc1ccccc1)C(=O)N[C@H](C(=O)N[C@@H](Cc1ccccc1)C(=O)N[C@H](C(=O)N[C@@H](CC(C)C)C(=O)O)[C@@H](C)O)C(C)C,.,.,.,-9%,.,.,
CCN(CC)C(=O)c1ccc(N(Cc2ccccc2)S(C)(=O)=O)cc1,-5%,-13%,5,-5%,18%,-3,
O=c1[nH]sc2cc(F)ccc12,-14%,6%,-4,4.5µM*,-108%,-4,
NCC1OC(O[C@H]2[C@H](O)[C@@H](OC3C(O)C(N)CC(N)C3OC3OC(CO)C(O)C(O)C3N)O[C@@H]2CO)C(N)C(O)C1O (stereo partly drawn),.,.,.,-7%,?,.,
CCCCn1c(NS(=O)(=O)c2ccccc2)c(C(=O)OCC)c2nc3ccccc3nc21,?,-6%,4,25µM*,-17%,8,
O=C1NC(=O)C(=Cc2csc3ccccc23)C(=O)N1,6%,-9%,-180*,-8%,?,-209*,
c1cc2c(cc1[C@H]1OCC3C1CO[C@@H]3c1ccc3c(c1)OCO3)OCO2 (stereo partly drawn),-2%,i,-70*,-12%,14%,18,
Cc1cc2c(C(F)(F)F)cc(=O)oc2c2c1NCCC2,?,-10%,4,3%,-13%,-10,
CC(=O)[C@H]1CC[C@H]2C3CC[C@H]4C[C@](C)(O)CC[C@]4(C)C3CC[C@]12C (stereo partly drawn),.,.,.,47%,.,.,
CCN(CC)CCNCC(=O)Nc1ccc(Cl)cc1C(=O)c1ccccc1,-11%,-7%,-95*,3%,-7%,-87*,
CC1CN1P(=O)(Oc1ccc2ccccc2c1)N1CC1C (stereo not drawn),-16%,-5%,-4,.,-17%,-9,
